Measured values from PubChem BioAssay (NCATS).
Values joined by “and” are separate entries in the source; they are usually repeats but may differ in a detail not shown here. Equal values may be shown once. Results filed as inconclusive are left out. Active and inactive are the calls of the source. Unless noted, the call rests on the fitted dose curve.

How the values were obtained:
[1] = biological target: Estrogen receptor (Homo sapiens) (UniProt P03372); assay: qHTS assay for small molecule antagonists of estrogen receptor alpha signaling (AID 588513; active means well fitted curve in the direction sought with a large enough effect in the signal ratio, with a control signal flat, not every such curve was filed as active; the % refers to the signal ratio; further: on the % scale 0 is the no-effect control and ±100 the full control effect)
Estrogen receptor (Homo sapiens), sequence (P03372 whole entry, looked up): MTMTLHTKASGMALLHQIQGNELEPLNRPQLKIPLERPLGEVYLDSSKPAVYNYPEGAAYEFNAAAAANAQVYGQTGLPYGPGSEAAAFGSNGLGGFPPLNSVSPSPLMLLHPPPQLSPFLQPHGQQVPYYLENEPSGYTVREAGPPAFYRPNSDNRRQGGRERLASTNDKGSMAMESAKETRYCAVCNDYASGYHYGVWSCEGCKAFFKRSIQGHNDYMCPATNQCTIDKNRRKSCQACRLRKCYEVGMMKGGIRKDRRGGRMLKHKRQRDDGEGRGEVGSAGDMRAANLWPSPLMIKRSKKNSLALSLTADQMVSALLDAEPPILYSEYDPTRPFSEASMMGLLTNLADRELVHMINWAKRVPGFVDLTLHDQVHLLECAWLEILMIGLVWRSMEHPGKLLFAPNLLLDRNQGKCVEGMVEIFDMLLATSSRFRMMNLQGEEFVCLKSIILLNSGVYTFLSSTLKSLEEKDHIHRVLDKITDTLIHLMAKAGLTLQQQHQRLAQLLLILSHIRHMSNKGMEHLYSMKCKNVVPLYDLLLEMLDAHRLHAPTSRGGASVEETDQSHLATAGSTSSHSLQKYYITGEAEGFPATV
In short: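 Cells were plated at 5000/well and incubated 4 h at 37 C. Compounds were added as 1:2 dilution series, duplicates. 17-beta-estradiol (0.5nM final) was added for 18 h before CCF4 detection.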

[2] = biological target: Estrogen receptor (Homo sapiens) (UniProt P03372); assay: qHTS assay for small molecule agonists of estrogen receptor alpha signaling (AID 588514);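 further: 0% = vehicle only and 100% = reference agonist; nearly all actives have a fitted effect of over 70% in size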
In short: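 Efficacy is expressed against 20 nM 17-beta-estradiol (100%) and DMSO basal (0%); EC50 from Hill equation. Assay: beta-lactamase reporter in ER-alpha-UAS-bla HEK 293 cells, 18 h compound incubation, CCF4 detection.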

[3] = biological target: Peroxisome proliferator-activated receptor delta (Homo sapiens) (UniProt Q03181); assay: qHTS assay for small molecule agonists of peroxisome proliferator-activated receptor delta signaling (AID 588534);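 further: 0% = DMSO basal wells and 100% = positive control agonist at 10 µM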
Peroxisome proliferator-activated receptor delta (Homo sapiens), sequence (Q03181 whole entry, looked up): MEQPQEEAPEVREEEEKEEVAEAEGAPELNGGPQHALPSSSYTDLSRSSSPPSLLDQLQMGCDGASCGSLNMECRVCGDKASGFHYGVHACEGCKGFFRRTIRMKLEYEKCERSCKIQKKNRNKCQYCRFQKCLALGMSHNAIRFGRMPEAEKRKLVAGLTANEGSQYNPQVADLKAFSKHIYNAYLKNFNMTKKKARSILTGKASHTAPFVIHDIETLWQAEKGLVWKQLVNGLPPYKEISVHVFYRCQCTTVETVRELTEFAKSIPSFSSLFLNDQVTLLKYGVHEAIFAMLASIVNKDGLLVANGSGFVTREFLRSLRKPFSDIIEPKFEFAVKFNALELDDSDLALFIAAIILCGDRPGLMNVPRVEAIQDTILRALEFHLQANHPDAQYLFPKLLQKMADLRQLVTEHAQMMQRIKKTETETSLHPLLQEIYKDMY
In short: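 Agonist-mode qHTS; reporter cells, 5 hrs 37 C pre-incubation; compound titration, 18 hrs 37 C; CCF4 dye, 2 hrs RT; fluorescence read. EC50/efficacy via Hill fit.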

[4] = biological target: Peroxisome proliferator-activated receptor gamma (Homo sapiens) (UniProt P37231); assay: qHTS assay for small molecule agonists of peroxisome proliferator-activated receptor gamma signaling (AID 588536; active means well fitted curve in the direction sought with a large enough effect in the signal ratio, with a control signal flat, not every such curve was filed as active; the % refers to the signal ratio;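 further: 0% = DMSO basal wells and 100% = rosiglitazone at 2 µM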)
Peroxisome proliferator-activated receptor gamma (Homo sapiens), sequence (P37231 whole entry, looked up): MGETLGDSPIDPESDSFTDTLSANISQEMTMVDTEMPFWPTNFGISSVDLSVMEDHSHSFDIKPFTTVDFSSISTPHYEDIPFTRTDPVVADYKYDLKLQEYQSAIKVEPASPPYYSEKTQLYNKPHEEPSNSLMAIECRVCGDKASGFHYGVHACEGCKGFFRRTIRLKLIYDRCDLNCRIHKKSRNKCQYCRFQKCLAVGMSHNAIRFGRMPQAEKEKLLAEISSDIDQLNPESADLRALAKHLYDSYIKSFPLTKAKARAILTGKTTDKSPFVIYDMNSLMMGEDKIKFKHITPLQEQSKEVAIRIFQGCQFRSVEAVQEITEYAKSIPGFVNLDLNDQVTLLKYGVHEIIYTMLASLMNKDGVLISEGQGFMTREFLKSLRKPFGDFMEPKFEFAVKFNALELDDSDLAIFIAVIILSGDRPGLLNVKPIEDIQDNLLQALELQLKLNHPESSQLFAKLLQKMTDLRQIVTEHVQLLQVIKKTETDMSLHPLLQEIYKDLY
In short: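 This is an agonist-mode beta-lactamase reporter assay in HEK293 PPAR-gamma-UAS-bla cells with 1% charcoal/dextran FBS. Compound titrations ran 16 h at 37 C before CCF4 detection. EC50 and efficacy are Hill fits scaled to 2 uM rosiglitazone (100%) and DMSO basal.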

[5] = biological target: Vitamin D3 receptor (Homo sapiens) (UniProt P11473); assay: qHTS assay for small molecule antagonists of vitamin D receptor signaling (AID 588541);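 further: receptor activated by calcitriol during compound treatment; series mostly up to about 77 µM; on the % scale 0 is the no-effect control and ±100 the full control effect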
Vitamin D3 receptor (Homo sapiens), sequence (P11473 whole entry, looked up): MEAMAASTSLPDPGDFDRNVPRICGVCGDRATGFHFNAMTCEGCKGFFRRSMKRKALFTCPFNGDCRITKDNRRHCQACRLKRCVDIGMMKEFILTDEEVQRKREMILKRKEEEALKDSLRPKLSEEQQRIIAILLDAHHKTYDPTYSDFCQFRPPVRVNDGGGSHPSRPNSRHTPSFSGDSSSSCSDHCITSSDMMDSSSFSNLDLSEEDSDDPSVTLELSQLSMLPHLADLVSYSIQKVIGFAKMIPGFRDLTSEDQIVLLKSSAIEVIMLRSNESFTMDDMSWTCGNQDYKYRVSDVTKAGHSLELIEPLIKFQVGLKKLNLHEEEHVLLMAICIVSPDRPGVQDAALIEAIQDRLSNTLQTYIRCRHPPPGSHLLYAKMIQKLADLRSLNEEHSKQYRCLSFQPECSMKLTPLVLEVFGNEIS
In short: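 VDR-UAS-bla HEK293T cells in 2% charcoal-stripped FBS were stimulated with 1-alpha,25-dihydroxyvitamin D3 (3 nM final) plus compound for 16 h at 37 C. The beta-lactamase CCF4 readout was normalized to 50 nM agonist and DMSO, and Hill fits gave IC50.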

[6] = biological target: Vitamin D3 receptor (Homo sapiens) (UniProt P11473); assay: qHTS assay for small molecule agonists of vitamin D receptor signaling (AID 588543);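 further: 0% = DMSO basal and 100% = reference agonist control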
In short: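 qHTS in agonist mode: compound titrations stimulate a VDR-driven β-lactamase reporter in HEK293T cells over 16 h at 37 °C. Response normalized to 50 nM 1α,25-dihydroxyvitamin D3 = 100%, DMSO = 0%; Hill fitting gives EC50 and maximal response.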

[7] = biological target: Retinoic acid receptor RXR-alpha (Homo sapiens) (UniProt P19793); assay: qHTS assay for small molecule agonists of retinoid X receptor alpha signaling (AID 588544);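 further: 0% = DMSO basal wells and 100% = reference agonist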
Retinoic acid receptor RXR-alpha (Homo sapiens), sequence (P19793 whole entry, looked up): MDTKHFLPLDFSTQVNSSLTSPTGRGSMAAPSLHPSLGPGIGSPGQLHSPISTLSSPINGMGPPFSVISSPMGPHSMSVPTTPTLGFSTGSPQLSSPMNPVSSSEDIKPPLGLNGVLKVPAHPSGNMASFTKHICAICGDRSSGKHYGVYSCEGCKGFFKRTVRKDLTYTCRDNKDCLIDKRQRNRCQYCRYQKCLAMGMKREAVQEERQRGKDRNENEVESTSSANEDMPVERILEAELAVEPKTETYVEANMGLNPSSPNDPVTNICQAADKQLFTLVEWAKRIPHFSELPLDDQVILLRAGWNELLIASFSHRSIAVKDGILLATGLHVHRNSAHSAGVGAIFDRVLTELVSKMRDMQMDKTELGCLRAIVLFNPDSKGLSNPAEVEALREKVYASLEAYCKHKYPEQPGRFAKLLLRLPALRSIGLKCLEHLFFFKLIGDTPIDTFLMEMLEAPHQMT

[8] = qHTS assay for small molecule antagonists of retinoid X receptor alpha signaling (AID 588546; active means well fitted inhibition curve with a large enough effect in the signal ratio, with a control signal flat, not every such curve was filed as active; the % refers to the signal ratio;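 further: cells stimulated with 9-cis-retinoic acid as agonist; on the % scale 0 is the no-effect control and ±100 the full control effect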); conditions: HEK293T RXRa-UAS-bla, beta-lactamase ratio, antagonist mode; measured here: W530 green channel, cytotoxicity proxy
In short: (§1)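 Beta-lactamase reporter inhibition, read as CCF4 fluorescence ratio (ex 405, em 460/530 nm) after 2 h at RT. HEK293T UAS-bla cells, 2500/well, were stimulated with 9-cis-RA at 500 or 100 nM final alongside test compound for 18 h at 37 C.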

[9] = biological target: Retinoic acid receptor RXR-alpha (Homo sapiens) (UniProt P19793); assay: as above; conditions: HEK293T RXRa-UAS-bla, beta-lactamase ratio, antagonist mode
In short: as §1

[10] = qHTS assay for small molecule activators of the p53 signaling pathway (AID 651743; active means well fitted activation curve with a large enough effect in the signal ratio, not every such curve was filed as active; the % refers to the signal ratio; further: series mostly up to about 92 µM; % of control where 0% means no effect); conditions: HCT-116 p53RE-bla, beta-lactamase FRET ratio, 16 h; activation: stronger effect = higher value
In short: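 Following 16 hours of compound exposure at 37 C, HCT-116 cells bearing the p53RE-bla reporter were loaded with LiveBLAzer B/G FRET substrate for 2 hours at room temperature and fluorescence intensity was recorded.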

[11] = qHTS assay for small molecule activators of the nuclear factor-kappa B (NF-kB) signaling pathway (AID 651749; active means well fitted activation curve with a large enough effect in the signal ratio; the % refers to the signal ratio; further: series mostly up to about 77 µM; % of control where 0% means no effect); conditions: NF-kB-bla ME-180 cells, beta-lactamase FRET ratio, 16 h; activation: stronger effect = higher value
In short: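 In this qHTS format, compounds acting as activators increase NF-kB-driven beta-lactamase in ME-180 cells, measured as disrupted FRET after 16 hr exposure at 37C and 5% CO2.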

[12] = qHTS assay for environmental chemicals that activate the Aryl hydrocarbon Receptor (AhR) signaling pathway (AID 651777; active means well fitted curve in the direction sought with a large enough effect; an effect the other way counts as inactive or inconclusive; further: % of control where 0% means no effect; nearly all actives have a fitted effect of over 15% in size); conditions: 1A2-DRE human hepatoma cells, luciferase, 24 h; activation: stronger effect = higher value
In short: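 Concentration–response screening used 1,200 1A2-DRE cells per well, 24 hr compound exposure (37 C, 5% CO2), and One-Glo luminescence as the AhR-driven CYP1A2 reporter signal.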

[13] = qHTS assay for small molecule agonists of the antioxidant response element (ARE) signaling pathway measured by Nrf2-dependant transcriptional activity (AID 720636; active means well fitted curve in the direction sought with a large enough effect in the repeat runs; an effect the other way counts as inactive or inconclusive;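 further: HepG2 cells with an ARE-driven luciferase reporter; % of control where 0% means no effect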)
In short: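 Attachment 6 hr at 37 C, then compound versus DMSO vehicle for 16 hr in ARE-luc HepG2 cells (1% dialyzed FBS); luminescence recorded 30 min after ONE-Glo addition at room temperature.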

[14] = qHTS assay for small molecule agonists of the antioxidant response element (ARE) signaling pathway measured by Nrf2-dependant transcriptional activity - cell viability counter screen (AID 720653; active means well fitted curve in the direction sought with a large enough effect in the repeat runs; an effect the other way counts as inactive or inconclusive; further: on the % scale 0 is the no-effect control and ±100 the full control effect); conditions: ARE-bla HepG2 viability, CellTiter-Glo ATP luminescence, 16 h; max response: stronger effect = lower value
In short: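 ARE-bla HepG2 cells treated with compounds for 16 h at 37C; this counter screen measures viability as intracellular ATP by CellTiter-Glo luminescence after 30 min at room temperature.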

[15] = qHTS assay for cell viability of HEK293 cells (AID 743288; active means well fitted curve in the direction sought with a large enough effect; an effect the other way counts as inactive or inconclusive; further: on the % scale 0 is the no-effect control and ±100 the full control effect; nearly all actives have a fitted effect of over 50% in size); conditions: ATP luminescence (CellTiter-Glo), 18 h; max response: stronger effect = lower value
In short: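 Quantitative high-throughput screen: compounds were pinned onto parental HEK293 cells (2,000 per well) after a minimum 5 h settling at 37 C, incubated 18 h at 37 C, and intracellular ATP measured by luciferase luminescence.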

[16] = qHTS assay for cell viability of the p53RE-bla HCT-116 cell line (AID 743292; active means well fitted curve in the direction sought with a large enough effect; an effect the other way counts as inactive or inconclusive; further: on the % scale 0 is the no-effect control and ±100 the full control effect; nearly all actives have a fitted effect of over 55% in size)
In short: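 Compound-exposed HCT-116 (p53RE-bla) cells, 4,000 per well, were kept 16 h at 37 C following a 5 h preincubation. Cell number was estimated from total ATP by CellTiter-Glo luminescence read after 30 min at room temperature.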

[17] = biological target: Nuclear receptor subfamily 1 group I member 2 (Rattus norvegicus) (UniProt Q9R1A7); assay: qHTS assay for small molecule activators of the rat pregnane X receptor (rPXR) signaling pathway (AID 651751; call rule not given here; further: 0% is about no effect); conditions: rPXR reporter cells, luciferase (One-Glo), 24 h
Nuclear receptor subfamily 1 group I member 2 (Rattus norvegicus), sequence (Q9R1A7 whole entry, looked up): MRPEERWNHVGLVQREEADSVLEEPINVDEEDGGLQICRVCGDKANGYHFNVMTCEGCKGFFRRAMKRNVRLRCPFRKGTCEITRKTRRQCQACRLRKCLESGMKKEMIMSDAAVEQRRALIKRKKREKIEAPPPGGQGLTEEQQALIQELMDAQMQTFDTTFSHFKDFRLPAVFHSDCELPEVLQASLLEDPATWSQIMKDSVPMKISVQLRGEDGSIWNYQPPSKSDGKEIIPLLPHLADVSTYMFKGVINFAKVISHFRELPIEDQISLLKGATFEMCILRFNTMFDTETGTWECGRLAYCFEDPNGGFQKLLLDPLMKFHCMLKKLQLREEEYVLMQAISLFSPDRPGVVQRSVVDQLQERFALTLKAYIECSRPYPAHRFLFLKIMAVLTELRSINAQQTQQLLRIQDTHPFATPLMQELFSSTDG

[18] = biological target: Glucocorticoid receptor (Homo sapiens) (UniProt P04150); assay: qHTS assay for small molecule agonists of glucocorticoid receptor signaling (AID 588532; active means well fitted curve in the direction sought with a large enough effect in the signal ratio, with a control signal flat; the % refers to the signal ratio;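 further: 100% = dexamethasone at 0.1 µM and 0% = DMSO only wells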); conditions: HeLa MMTV-bla, beta-lactamase ratio, agonist, 18 h; activation: stronger effect = higher value, percent of dexamethasone control, DMSO zero
Glucocorticoid receptor (Homo sapiens), sequence (P04150 whole entry, looked up): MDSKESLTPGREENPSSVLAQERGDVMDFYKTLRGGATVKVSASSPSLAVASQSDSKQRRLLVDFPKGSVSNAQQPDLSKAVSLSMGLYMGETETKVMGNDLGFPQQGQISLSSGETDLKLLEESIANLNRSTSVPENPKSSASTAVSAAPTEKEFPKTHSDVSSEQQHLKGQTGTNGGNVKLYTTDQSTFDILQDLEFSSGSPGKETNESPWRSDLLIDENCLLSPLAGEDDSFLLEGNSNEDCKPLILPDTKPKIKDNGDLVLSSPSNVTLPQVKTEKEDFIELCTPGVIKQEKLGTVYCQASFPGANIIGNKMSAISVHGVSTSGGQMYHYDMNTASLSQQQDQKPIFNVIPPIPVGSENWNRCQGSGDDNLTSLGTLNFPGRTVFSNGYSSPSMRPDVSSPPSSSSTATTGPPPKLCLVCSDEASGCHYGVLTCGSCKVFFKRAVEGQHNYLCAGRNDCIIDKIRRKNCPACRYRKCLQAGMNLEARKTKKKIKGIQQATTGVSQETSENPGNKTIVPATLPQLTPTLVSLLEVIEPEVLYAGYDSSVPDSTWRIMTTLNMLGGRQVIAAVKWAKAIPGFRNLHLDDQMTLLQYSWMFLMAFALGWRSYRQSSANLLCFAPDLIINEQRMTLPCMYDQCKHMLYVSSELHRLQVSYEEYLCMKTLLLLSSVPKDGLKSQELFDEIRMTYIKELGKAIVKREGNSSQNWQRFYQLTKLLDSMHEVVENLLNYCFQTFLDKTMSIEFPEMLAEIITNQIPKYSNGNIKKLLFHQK
In short: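 MMTV-bla HeLa beta-lactamase reporter cells in 1% charcoal/dextran FBS medium, compounds up to 92 uM for 18 h at 37 C, CCF4 readout; normalized to 0.1 uM dexamethasone (100%), EC50 and efficacy from Hill fits.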

[19] = biological target: Thyroid hormone receptor beta (Homo sapiens) (UniProt P10828); assay: qHTS assay for small molecule agonists of thyroid hormone receptor beta signaling (AID 588545);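 further: 0% = DMSO only and 100% = 10 nM T3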
Thyroid hormone receptor beta (Homo sapiens), sequence (P10828 whole entry, looked up): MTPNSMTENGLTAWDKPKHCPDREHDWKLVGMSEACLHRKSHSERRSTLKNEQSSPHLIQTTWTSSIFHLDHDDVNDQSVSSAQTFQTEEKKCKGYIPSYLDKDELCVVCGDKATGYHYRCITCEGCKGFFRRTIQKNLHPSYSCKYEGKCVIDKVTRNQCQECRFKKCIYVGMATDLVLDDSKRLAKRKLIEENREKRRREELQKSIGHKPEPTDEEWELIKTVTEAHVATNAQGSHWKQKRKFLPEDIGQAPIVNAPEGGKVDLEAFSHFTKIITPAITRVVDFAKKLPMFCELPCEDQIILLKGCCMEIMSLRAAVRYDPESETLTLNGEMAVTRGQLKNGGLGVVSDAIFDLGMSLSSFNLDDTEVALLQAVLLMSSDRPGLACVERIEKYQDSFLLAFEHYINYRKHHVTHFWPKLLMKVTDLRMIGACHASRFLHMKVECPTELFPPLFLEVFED
In short: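 Compounds were tested as agonists in TR-UAS-bla-GripTite HEK 293 cells. After 18 hrs at 37 C, CCF4 substrate was added and fluorescence read after 2 hrs at room temperature.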

[20] = biological target: Peroxisome proliferator-activated receptor alpha (Homo sapiens) (UniProt Q07869); assay: qHTS assay for small molecule agonists of the peroxisome proliferator-activated receptor alpha (PPARalpha) signaling pathway (AID 651778; active means well fitted curve in the direction sought with a large enough effect; an effect the other way counts as inactive or inconclusive; further: % of control where 0% means no effect); conditions: PathHunter PPARalpha complementation, chemiluminescence, 6 h; max response: stronger effect = higher value
Peroxisome proliferator-activated receptor alpha (Homo sapiens), sequence (Q07869 whole entry, looked up, the tested form may be a part): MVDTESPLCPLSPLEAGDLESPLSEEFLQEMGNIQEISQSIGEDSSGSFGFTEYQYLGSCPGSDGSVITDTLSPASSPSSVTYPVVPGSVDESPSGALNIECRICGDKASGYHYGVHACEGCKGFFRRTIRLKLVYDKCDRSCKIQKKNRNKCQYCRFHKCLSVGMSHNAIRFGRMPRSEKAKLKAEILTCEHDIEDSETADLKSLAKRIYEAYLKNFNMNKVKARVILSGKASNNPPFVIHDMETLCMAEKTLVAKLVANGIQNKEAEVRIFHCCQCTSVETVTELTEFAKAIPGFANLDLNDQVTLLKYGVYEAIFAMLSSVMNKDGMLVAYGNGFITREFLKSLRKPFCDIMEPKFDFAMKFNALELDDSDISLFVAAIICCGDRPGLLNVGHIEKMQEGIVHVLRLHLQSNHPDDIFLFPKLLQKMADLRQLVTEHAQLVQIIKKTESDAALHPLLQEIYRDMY
In short: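 Enzyme-fragment complementation assay in which ligand-bound PPARalpha translocates and forms an active enzyme that generates chemiluminescence. Cells were plated overnight, exposed to compound for 6 hr at 37 C, and then given detection reagent for 60 min at room temperature.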

CCOP(=O)(OCC)SCSCC
inactive: Potency [1] | Potency [2] | outcome [3] | Potency [4] | Potency [5] | outcome [6] | Potency [7] | max response [9] -5.71% | activation [10] 4.72% | activation [11] -2% | activation [12] 0.0868% | Potency [13] | max response [14] 2.19% | max response [15] -3.03% | Potency [16] | max response [17] -5.9%
-15.2%: max response [8]

C/C=C(\C)C(=O)O[C@H]1C[C@@H](OC(C)=O)[C@@]2(C(=O)OC)CO[C@H]3[C@@H](O)[C@@](C)([C@]45O[C@@]4(C)[C@H]4C[C@@H]5O[C@@H]5OC=C[C@@]54O)[C@H]4[C@]1(CO[C@]4(O)C(=O)OC)[C@@H]32
-5.84%: max response [8]
inactive: Potency [1] | Potency [2] | activation [18] 4.96% | outcome [3] | Potency [4] | Potency [5] | outcome [6] | Potency [7] | Potency [19] | max response [9] 9.93% | activation [10] 6.01% | activation [11] -1.4% | activation [12] -0.999% | max response [20] -3.71% | Potency [13] | max response [14] -22.9% | max response [15] -0.199% | Potency [16]

CCOP(=S)(OCC)SCC(=O)NC(C)C
-8.13%: max response [8]
inactive: Potency [1] | Potency [2] | activation [18] 3% | outcome [3] | Potency [4] | Potency [5] | outcome [6] | Potency [7] | Potency [19] | max response [9] -1.4% | activation [10] -0.0599% | activation [11] 0.608% | activation [12] 0.496% | max response [20] -4.11% | Potency [13] | max response [14] 2% | max response [15] -3.84% | Potency [16]

O=[As](O)(O)O
inactive: Potency [1] | Potency [2] | activation [18] -5.56% | outcome [3] | Potency [4] | outcome [6] | Potency [7] | Potency [19] | max response [9] -6.13% | activation [10] -0.546% | activation [11] -0.92% | activation [12] -0.386% | max response [20] 0.0106% | max response [14] -8.77% | max response [15] -4.83% | Potency [16] | max response [17] -1.48%
-3.47%: max response [8]

Cc1ccccc1C(=O)Nc1cccc(OC(C)C)c1
inactive: Potency [1] | Potency [2] | activation [18] 2.19% | outcome [3] | Potency [7] | Potency [19] | max response [9] -11.3% | activation [10] -3.37% | activation [11] 0.221% | max response [20] -0.819% | max response [14] -14.9% | max response [15] -16% | Potency [16]
-1.03%: max response [8]

Nc1ccc([N+](=O)[O-])cc1Cl
inactive: Potency [1] | Potency [2] | activation [18] -4.74% | outcome [3] | Potency [4] | Potency [5] | outcome [6] | Potency [7] | Potency [19] | max response [9] -1.45% | activation [10] -0.946% | activation [11] 0.235% | activation [12] 3.47% | max response [20] -5.45% | Potency [13] | max response [14] 3.06% | max response [15] -1.89% | Potency [16] | max response [17] 2.06%
-11.1%: max response [8]

CCOP(=O)(O)C(N)=O
-9.11%: max response [8]
inactive: Potency [1] | Potency [2] | activation [18] 4.17% | outcome [3] | Potency [4] | Potency [5] | outcome [6] | Potency [7] | Potency [19] | max response [9] -9.79% | activation [12] -2.02% | max response [20] -1.31% | Potency [13] | max response [14] -6.84% | max response [15] -8.79% | Potency [16] | max response [17] -2.01%

COc1nc(C)nc(NC(=O)NS(=O)(=O)c2ccccc2CCC(F)(F)F)n1
inactive: Potency [1] | Potency [2] | activation [18] -2.83% | Potency [4] | Potency [5] | outcome [6] | Potency [7] | max response [9] -8.68% | activation [10] 1.94% | activation [11] -0.385% | activation [12] 0.656% | Potency [13] | max response [14] 3.55% | max response [15] 0.421% | Potency [16] | max response [17] 1.14%
-4.25%: max response [8]

C=CC(=O)NCO
-9.77% and -7.1%: max response [8]
inactive: Potency [1] | Potency [2] | activation [18] -0.576% and 6.11% | outcome [3] | Potency [4] | outcome [6] | Potency [19] | max response [9] 4.89% and 0.243% | activation [10] 0.261% and -0.511% | activation [11] 0.439% and -0.866% | activation [12] 0.0723% and 1.42% | max response [20] -1.6% and -1.01% | max response [14] -3.08% and -9.83% | max response [15] -8.84% and -5.85% | Potency [16] | max response [17] 3.28% and -7.26%

Clc1ccc([C@]2(Cn3cncn3)C[C@H](Br)CO2)c(Cl)c1
-15.4% and -0.171%: max response [8]
inactive: Potency [1] | Potency [2] | activation [18] -7.37% and -0.86% | outcome [3] | Potency [4] | outcome [6] | Potency [7] | Potency [19] | max response [9] -14.1% and -9.34% | activation [10] -0.748% and 2.17% | activation [11] -1.6% and -1.96% | activation [12] -0.98% and 1.78% | max response [20] -0.439% and 5.59% | Potency [13] | max response [14] -1.87% and -2% | max response [15] -7.75% and -8.79% | Potency [16]
